This note sets out measurements from PubChem BioAssay AID684 (PCMD, 2007).

The structures appear in SMILES notation. Screen size: about 62,000 compounds; about 95 (0.2%) were called active. Only a selection was taken, and actives are over-represented in it overall. Unmarked numbers belong to inactive results. No stated cut-off is given here; in the data, active means inhibition above about 20% (passing the limit was not always enough); inactive means the rest.

The target of this test is Coagulation factor XII (Homo sapiens) (UniProt P00748). The test can be described thus: blockers of FXIIa protease activity – biochemical, pooled compound mixtures, fluorogenic substrate, primary screen (AID 684).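 Further: 0% = enzyme without compound and 100% = no enzyme blank.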 The conditions noted are these: purified FXIIa, at 5 µM, hits give high values.
Coagulation factor XII (Homo sapiens), sequence (P00748 20-372 limits assumed): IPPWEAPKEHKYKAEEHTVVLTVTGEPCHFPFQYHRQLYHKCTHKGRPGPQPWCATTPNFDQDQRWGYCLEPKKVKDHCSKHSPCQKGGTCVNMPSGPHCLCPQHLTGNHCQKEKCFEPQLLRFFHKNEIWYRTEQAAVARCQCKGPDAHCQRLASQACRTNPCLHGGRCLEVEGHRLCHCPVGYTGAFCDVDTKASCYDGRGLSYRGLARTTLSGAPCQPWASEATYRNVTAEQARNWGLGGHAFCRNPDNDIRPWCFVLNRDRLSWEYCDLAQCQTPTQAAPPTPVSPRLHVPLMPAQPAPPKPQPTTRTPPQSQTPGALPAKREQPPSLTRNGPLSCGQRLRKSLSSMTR
Coagulation factor XII (Homo sapiens), sequence (P00748 373-615 limits assumed): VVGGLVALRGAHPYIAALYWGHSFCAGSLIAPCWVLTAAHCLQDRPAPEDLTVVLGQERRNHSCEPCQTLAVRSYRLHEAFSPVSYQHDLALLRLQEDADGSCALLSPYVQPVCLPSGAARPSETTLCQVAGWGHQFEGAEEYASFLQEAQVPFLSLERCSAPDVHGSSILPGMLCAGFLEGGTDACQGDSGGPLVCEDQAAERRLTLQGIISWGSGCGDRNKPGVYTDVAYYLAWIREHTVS
Broadly, the inhibition is the drop in the measured response relative to a control, in per cent. For `CSc1ccc(NC(=O)N2CC(C)OC(C)C2)cc1` (stereo unspecified), the inhibition is 7.45%.
The figure for `COc1ccc(C(=O)c2oc3ccc(Br)cc3c2NC(C)=O)cc1` is 1.19%.
The value for `O=C(/C=N/O)Nc1ccccc1` was 1.18%.
The value for `Cc1ccc(-n2ncc3c2ncn2nc(-c4ccco4)nc32)c(C)c1` was 0.945%.
With `Cn1c2c(c(=O)n(C)c1=O)CN(Cc1ccco1)CN2`, the inhibition is -0.485%.
The figure for `Cc1nc2ccc(S(=O)(=O)NCC(=O)NCCN3CCCCC3C)cc2s1` (stereo unspecified) is 9.34%.
The value for `Cc1ccc(SCc2cc(=O)[nH]c(N3CCCCC3)n2)cc1` was 3.87%; that for `CC(C)CCNc1nc(N2CCCC2)c2c(c1C#N)CCN(C)C2` was -51.8%.
The value for `COc1ccc2c(c1)C(C)=CC(C)(C)N2C(=O)CNCc1ccc2c(c1)OCO2` was 17%.
With `CCCCOC(=O)Nc1nccs1`, the inhibition was 0.87%.
The value for `CCCn1c(SCC(=O)N2CCc3ccccc32)nnc1-c1ccncc1` was -0.835%; that for `CC(C)C[C@H](NC(=O)NCCc1ccc(Cl)cc1)C(=O)O` was 5.46%.
The figure for `Cc1ccc(Cn2ccc(NC(=O)C3C4CCC(C4)C3C(=O)O)n2)cc1` (stereo unspecified) is -2.65%; for `COc1cccc(Nc2nnc(SCC(=O)N3CC(C)OC(C)C3)s2)c1` (stereo unspecified) it is -0.74%; for `CCOC(=O)c1cccc(NC(=O)CCn2nnc3ccccc32)c1` it is -0.18%.
The value for `COc1cccc(NC(=O)CN(C)S(=O)(=O)c2ccc(C)cc2)c1` was 23% (active); that for `CCc1nc(C)cn1S(=O)(=O)c1cc(OC)c(C)cc1C` was 9.21%.
For the compound `CCN(CC)c1ccc2cc(C(=O)O)c(=O)oc2c1`, the inhibition was -2.87%.
The figure for `CCc1nnc(NS(=O)(=O)c2ccc(NS(=O)(=O)c3ccccc3)cc2)s1` is -2.69%.
As to `COc1cc(OC)c(C(=O)Nc2ccc(N(C)C)cc2)cc1OC`, the inhibition is 6.85%.
Regarding `Nn1c(SCC(=O)NC(=O)NC2CCCC2)nnc1-c1ccccc1F`, the inhibition was 3.32%.
For `CCCCC(=O)N(c1ccc(OC)cc1)C1C=CS(=O)(=O)C1` (stereo unspecified), the inhibition is 4.62%.
`CCOc1ccc2[nH]c(=O)c(CN(CCCO)C(C)=O)cc2c1`: the inhibition was -3.55%.
The value for `COCCNC(=O)CSc1nc2c(n1-c1ccccc1)CCCC2` was 1.41%.
The figure for `CCn1cc(C(=O)NCC2COc3ccccc3O2)c2cc(OC)c(OC)cc2c1=O` (stereo unspecified) is 3.64%; for `Clc1cccc(Cl)c1Cn1nnc(-c2cccs2)n1` it is 2.33%; for `O=C(c1ccc(-n2cnnn2)cc1)N1CCN(C(c2ccccc2)c2ccccc2)CC1` it is 1.76%.
The value for `O=C(c1cc(-c2ccccc2O)on1)N1CCCC1` was -13.8%.
`O=C(NCc1cccnc1)c1ccc(CS(=O)(=O)c2ccc(Br)cc2)o1`: the inhibition was -21.3%.
Consider `Cc1ccn2cc(-c3nonc3C)cc2c1`, for which the inhibition is 9.55%.
As to `CCOC(=O)c1ccc(N2C(=O)CC(Sc3nc(O)c(CC)c(=O)[nH]3)C2=O)cc1` (stereo unspecified), the inhibition is -16.1%.
For `Cn1c(=O)c2[nH]c(NCC3CCCO3)nc2n(-c2ccccc2)c1=O` (stereo unspecified), the inhibition was -14.8%.
The value for `COc1ccc(C2/C(=C(/O)c3ccccc3)C(=O)C(=O)N2c2ncccn2)cc1OC` (stereo unspecified) was 2.12%; that for `CCN1CCCC1CNC(=O)Cn1cnc2ccc(S(=O)(=O)N3CCC(C)CC3)cc2c1=O` (stereo unspecified) was 9.9%; that for `O=C1CC(N2CCN(C(c3ccccc3)c3ccccc3)CC2)C(=O)N1` (stereo unspecified) was 1.87%.
Turning to `O=C1CC(Cc2ccccc2)C(=O)N1c1ccc(Cl)cn1` (stereo unspecified), the inhibition was -17.9%.
The value for `Cc1cccc(CSc2nnc(Cn3c(=O)sc4ccccc43)n2C)c1` was 0.99%.
The figure for `CCCC(NS(=O)(=O)c1ccc(OC)cc1)C(=O)O` (stereo unspecified) is 10.4%; for `Cc1nn(-c2cc(Cl)ccc2N)c(=O)c2ccccc12` it is 4.62%.
The value for `CCC1=[N+]([O-])C(C)(/C(C)=N\O)N(O)C1(C)C` (stereo unspecified) was -9.09%; that for `c1ccc(CCC2=NCCn3cccc32)cc1` was 6.93%; that for `CC(=O)Cc1nsc(NC(=O)c2csc3c2CCCC3)n1` was -19%.
As for `COC(=O)c1oc2ccc(Br)cc2c1NC(C)=O`, the inhibition is 8.62%.
The figure for `Cn1nnc(NC(=O)CSc2ncn[nH]2)n1` is 4.66%; for `O=C1CCC(=O)N1CCOP1(=O)COc2ccccc2OC1` it is 2.03%; for `CCC(C)Sc1nc2c(c(=O)[nH]c(=O)n2C)n1CC(O)COc1cccc2ccccc12` (stereo unspecified) it is -0.685%.
The value for `O=C(NCCCNCc1ccccc1)c1ccc(/C=N/O)nc1` was 1.86%; that for `COc1ccc2c3c(c(=O)oc2c1OCC(=O)C(C)(C)C)CCCC3` was 12.2%.
The value for `CCCNC(=O)C1CC(=O)N(c2ccc(OCC(=O)Nc3cccc(C)c3C)cc2)C1` (stereo unspecified) was 4.39%; that for `CCCn1c(C(O)c2ccc(OCC)cc2)nc2ccccc21` (stereo unspecified) was 4.63%.
With `C=CCn1c(CSc2nc3ccccc3s2)nnc1SCC(=O)NCc1ccco1`, the inhibition was -0.43%.
The figure for `OCCNCCCCOc1ccccc1F` is -11.6%; for `COc1ccccc1NC(=O)c1ccc(C)s1` it is -2.31%.
The value for `Cc1cc(N(C)C)cc(C)[n+]1[O-]` was -12%.
Consider `CC(=O)Nc1ccc(S(=O)(=O)Nc2nc3n(n2)C(c2ccccc2)CC(=O)N3)cc1` (stereo unspecified), for which the inhibition is -18.2%.
The value for `CC(=O)NCC(=O)N(C)C(C(=O)Nc1ccc2c(c1)OCCO2)c1ccccc1` (stereo unspecified) was 16.7%; that for `C=CCNC(=O)CCCC(=O)NCC=C` was 0.65%.
The value for `CCS(=O)(=O)n1nc(-c2ccccc2)nc1SCc1ccccc1` was 6.08%; that for `COc1cccc(N(CC(=O)Nc2cccc(N(C)S(C)(=O)=O)c2)S(C)(=O)=O)c1` was -3.08%; that for `COc1ccc(S(=O)(=O)N2CCN(c3ncnc4c(-c5ccccc5)nsc34)CC2)cc1` was 4.31%.
The figure for `Cc1nn(-c2ccccc2)c(CC(C)(C)C(=O)O)c1C(=O)O` is -11.5%.
